Screens deposited in PubChem by Sanford-Burnham Center for Chemical Genomics.
The list is not random: actives were taken first. Their share in the collection is about 2.2%.
C8 TRAIL sens = viability loss with TRAIL in NB7+C8 cells, primary screen, TRAIL sensitizer project, cell-based, ATPlite luminescence | inhibition (viability loss, TRAIL sensitization), % at 10 µM | 360,000 compounds, 1% hits;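 active = compounds causing at least 50% loss of cell viability in the single-dose screen, relative to plate controls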
KKLEB tox = cytotoxicity in KKLEB CF airway cells, primary screen, cytotoxicity control for CF NF-kB inhibitor project, cell-based, uHTS, fluorescence assay plates; KKLEB CF airway cells viability, ATPlite luminescence, overnight; hits give low values; cells stimulated with P. aeruginosa culture filtrate; activity change (cytotoxicity), % at 5 µM; 360,000 compounds, 0.36% hits; AID 602141, 2011;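 active = corrected activity change at or below -50% at 5 µM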
CF NFkB inh = inhibitors of PAF-induced NF-kB signaling, primary screen, cell-based, GFP fluorescence, uHTS; KKLEB NF-kB-GFP reporter, GFP fluorescence overnight; inhibition, % at 5 µM; 360,000 compounds, 0.86% hits;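 active = at least 50% inhibition at 5 µM, scaled per plate between neutral and stimulator controls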;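 note: PAF is a Pseudomonas aeruginosa culture filtrate used as stimulus; plate controls were PAF-stimulated DMSO wells for no effect and unstimulated DMSO wells for full effect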
hiPSC survival = enhancers of single-cell hiPSC survival, primary screen, ATPlite luminescence | 100% = ROCK inhibitor wells, 0% = DMSO | survival enhancement, % at 20 µM | 360,000 compounds, 0.044% hits | AID 602274, 2012; in the data active = survival enhancement above about 18%;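 note: cells exposed to compounds for 16 hours before the ATP read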
HIF-2a inh = HIF-2a reporter inhibitors, primary screen, luminescence, 786-0 RCC cells; inhibition, % at 18.8 µM; 786-0 RCC cells HIF-2a reporter, luciferase luminescence, overnight; 360,000 compounds, 0.72% hits; AID 624352, 2012;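 active = inhibition of the luminescence signal of 40% or more relative to plate controls, in a single-dose primary screen at 18.75 µM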
PPC-1+TRAIL kill = compounds killing PPC-1 cancer cells with TRAIL present, primary screen, TRAIL potentiator project, ATPLite luminescence, uHTS | PPC-1 cells + TRAIL, ATPLite viability luminescence | cell killing (% activity), % at 4 µM or 5 µM | 220,000 compounds, 0.41% hits | AID 1443, 2008;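 active = cell killing above 50% in the first pass at 4 µM, then a duplicate retest at 5 µM averaging 50% or more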;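 note: plate controls were cells with TRAIL plus DMSO for no effect and medium-only wells lacking cells for full effect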
Numbers without * were called inactive.

COc1ccc2c(=O)cc(-c3ccccc3)n(C)c2c1 was read as C8 TRAIL sens 55*, KKLEB tox -3, CF NFkB inh 2, hiPSC survival -1, HIF-2a inh -2 and PPC-1+TRAIL kill 4.
`Cc1ccc(C2=NOC(=O)/C2=C\c2ccc(C)o2)cc1` gave C8 TRAIL sens 4, KKLEB tox -4, CF NFkB inh 0, hiPSC survival -1, HIF-2a inh 42* and PPC-1+TRAIL kill 0.
CCN(CC)CCn1c(NS(=O)(=O)c2ccc(C)cc2)nc2ccccc21 was read as C8 TRAIL sens -5, KKLEB tox -13, CF NFkB inh 9, hiPSC survival 0 and HIF-2a inh -8.
O=C(C(=O)c1cc(Br)ccc1O)c1cc(Br)ccc1O was read as C8 TRAIL sens 44, KKLEB tox -28, CF NFkB inh 60*, hiPSC survival 0 and HIF-2a inh -35.
`Cc1cc(C(=O)COC(=O)c2ccc[nH]c2=O)c(C)n1-c1ccccc1F` gave C8 TRAIL sens 59*, KKLEB tox 0, CF NFkB inh 7, hiPSC survival -1, HIF-2a inh 45* and PPC-1+TRAIL kill 42.
COc1ccc(NS(=O)(=O)c2ccc(C)c(C(=O)N3CC(C)OC(C)C3)c2)cc1 (centres undefined) was read as C8 TRAIL sens -6, KKLEB tox 5, CF NFkB inh -10, hiPSC survival 0 and HIF-2a inh 2.
For O=C(OCn1ncc(Br)c(Br)c1=O)c1ccc(F)cc1 the results were C8 TRAIL sens 95*, KKLEB tox -104*, CF NFkB inh 93*, hiPSC survival -3, HIF-2a inh 93* and PPC-1+TRAIL kill 29.
`COc1ccc(Cc2c(-c3ccco3)nc3c(C)cc(Br)cn23)c(C)c1` gave C8 TRAIL sens -16, KKLEB tox -1, CF NFkB inh -8, hiPSC survival -2 and HIF-2a inh 1.
For C/C(=N\Nc1nc(C)cc(-c2ccccc2)n1)c1ccccc1 the results were C8 TRAIL sens 20, KKLEB tox -9, CF NFkB inh -15, hiPSC survival 0 and HIF-2a inh -109.
For O=C(Nc1ccccc1Cl)C(=O)c1cn(CC(=O)N2CCOCC2)c2ccccc12 the results were C8 TRAIL sens 54*, KKLEB tox -20, CF NFkB inh -9, hiPSC survival -1 and HIF-2a inh -158.
Screening CC(=O)CSc1nc2cc3c(cc2cc1C#N)OCCO3 returned C8 TRAIL sens 67*, KKLEB tox 10, CF NFkB inh -91, hiPSC survival -1, HIF-2a inh -174 and PPC-1+TRAIL kill 48.
For CN(C)c1ccc(/C=C2/SC(=O)N(CCN=C3NS(=O)(=O)c4ccccc43)C2=O)cc1 the results were C8 TRAIL sens -3, KKLEB tox -12, CF NFkB inh 10, hiPSC survival 0, HIF-2a inh -81 and PPC-1+TRAIL kill 26.
For CN(N=O)c1ccc(CC2CCc3ccccc32)cc1 (centres undefined) the results were C8 TRAIL sens 3, KKLEB tox 1, CF NFkB inh -8, hiPSC survival 4 and HIF-2a inh -285.
O=C(N/N=C/c1cn(-c2ccccc2)nc1-c1cc2ccccc2o1)c1cccnc1 was read as C8 TRAIL sens 55*, KKLEB tox -19, CF NFkB inh 25, hiPSC survival -5, HIF-2a inh -173 and PPC-1+TRAIL kill 34.
For C/C(=N\NC(=O)c1nnn(-c2nonc2N)c1CSc1ccc(C)cc1)c1cccnc1 the results were C8 TRAIL sens -13, KKLEB tox 1, CF NFkB inh -17, hiPSC survival 3 and HIF-2a inh 15.
N=C1SCC(=O)N1c1ncc(Cc2cccc(Cl)c2)s1 was read as C8 TRAIL sens 15, KKLEB tox 6, CF NFkB inh -7, hiPSC survival 0 and HIF-2a inh 12.
Screening CC(CNC(=O)Cn1ccc(N)nc1=O)c1ccccc1 (centres undefined) returned C8 TRAIL sens 5, KKLEB tox -1, CF NFkB inh 20, hiPSC survival 2 and HIF-2a inh 7.
Screening CCN1C(=O)C(=Cc2cccc(OC)c2Oc2ccc([N+](=O)[O-])cc2[N+](=O)[O-])SC1=S returned C8 TRAIL sens 34, KKLEB tox -84*, CF NFkB inh 88*, hiPSC survival 0 and HIF-2a inh 6.
COc1ccc(NC(=O)Nc2cc(C)ccn2)cc1 was read as C8 TRAIL sens 59*, KKLEB tox -8, CF NFkB inh -2, hiPSC survival -1 and HIF-2a inh -89.
CC(=O)N1CCN(CC(=O)Nc2ccccc2Sc2ccc(Cl)cc2)CC1 was read as C8 TRAIL sens -2, KKLEB tox -6, CF NFkB inh 10, hiPSC survival 0, HIF-2a inh 35 and PPC-1+TRAIL kill 13.
Screening Cc1ccccc1OCCn1c(S(=O)(=O)O)nc2c(N)ncnc21 returned C8 TRAIL sens -14, KKLEB tox -5, CF NFkB inh -4, hiPSC survival 0 and HIF-2a inh 15.
Cc1nn(-c2ccccc2)c(C)c1/C=N/NC(=O)c1cc(-c2ccccc2)n[nH]1 was read as C8 TRAIL sens 7, KKLEB tox -21, CF NFkB inh 64*, hiPSC survival -1, HIF-2a inh 2 and PPC-1+TRAIL kill 29.
For CC12C=CC(=O)C=C1CCC1C3CCC(O)(C(=O)CO)C3(C)CC(O)C12F (centres undefined) the results were C8 TRAIL sens -5, KKLEB tox 36, CF NFkB inh 70*, hiPSC survival 1 and HIF-2a inh 12.
Screening O=C(Nc1ccc(Cl)c(C(F)(F)F)c1)c1ccncc1 returned C8 TRAIL sens 9, KKLEB tox -6, CF NFkB inh -45, hiPSC survival 0 and HIF-2a inh -18.
`CN(C)c1cccc(C(=O)Nc2cccc(F)c2)c1` gave C8 TRAIL sens -14, KKLEB tox 10, CF NFkB inh -6, hiPSC survival 3, HIF-2a inh -207 and PPC-1+TRAIL kill 34.
For CCC(=O)OCOc1ccc(/C=C2/CCC(CN(C)C)C2=O)cc1 (centres undefined) the results were C8 TRAIL sens 72*, KKLEB tox -2, CF NFkB inh -4, hiPSC survival 10 and HIF-2a inh 93*.
Screening COc1ccc(C(=O)/C=C/Nc2cc(C)ccn2)cc1 returned C8 TRAIL sens 61*, KKLEB tox -16, CF NFkB inh 8, hiPSC survival -1, HIF-2a inh -46 and PPC-1+TRAIL kill 35.
